Results: PubChem BioAssay (NCATS)
Inconclusive results are not listed. Calls of active or inactive are those of the source. Unless noted, calls follow the shape of the dose curve; as a rule, active = well fitted curve in either direction with a large enough effect (not every such curve was filed as active); inconclusive = small, poorly fitted or top-dose-only effect, or another doubt; inactive = flat fitted curve, though single readings scatter.

Key:
[1] = target: Lysosomal acid glucosylceramidase (Homo sapiens) (UniProt P04062); assay: Glucocerebrosidase-p2 (AID 348; in the data active = potency below about 10 µM; also: potency is read from the fitted curve at half-maximal effect); settings: purified GBA, blue fluorogenic substrate, 40 min
In short: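 Normal human glucocerebrosidase (0.2 nM) with blue fluorogenic substrate (80 uM final) in citrate/phosphate pH 5.9 with 10mM sodium taurocholate, 0.01% tween-20; 40 min RT, NaOH/glycine stop; fluorescence Ex 365/Em 440; AC50 from a titration from 0.6 nM upwards.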

[2] = AP1 Signaling Pathway (AID 357); settings: ME-180 AP-1-bla reporter, EGF-induced, beta-lactamase ratio, 5 h; at 7.69 µM (top of the series) unless noted;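 also: ME-180 reporter cells stimulated with EGF at its EC50 level; % is scaled to controls: 0 for no effect and ±100 for the full control effect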
In short: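 Read-out was the 460nm/530nm emission ratio (excitation 405nm) after CCF4 loading for 2.5 hours at room temperature. Cells carried an AP-1-driven beta-lactamase reporter, were stimulated with EC50 EGF plus compound for 5 hours, and AC50 values came from titrations.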

[3] = NFAT Signaling Pathway (AID 444); settings: Jurkat NFAT-bla M1, carbachol, beta-lactamase ratio, 5 h; at 7.69 µM (top of the series) unless noted;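 also: carbachol stimulus at about its EC50 of 1 µM final; % is scaled to controls: 0 for no effect and ±100 for the full control effect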
In short: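 Read-out: CCF4 FRET ratio (460 nm/530 nm) after 1 h RT dye loading, used for %activity and AC50 from titration series. Cells: Jurkat NFAT-β-lactamase/M1 line, treated with compound plus 1 uM carbachol for 5 h, 37 °C.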

[4] = Stat Signaling Pathway (AID 446); settings: ME-180 (cervical carcinoma) SIE beta-lactamase reporter, IL-6 stimulated, 5 h; at 7.69 µM (top of the series) unless noted;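 also: ME-180 cervical cancer cells given 40 pM IL-6 alongside compound; SIE-controlled beta-lactamase reporter measured as 460/530 nm FRET emission ratio; % is scaled to controls: 0 for no effect and ±100 for the full control effect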
In short: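 Compound effects on IL-6-induced STAT reporter activity were measured in ME-180 cells. After overnight culture, cells were co-treated with 40 pM IL-6 for 5 hrs before beta-lactamase substrate loading at room temperature.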

[5] = target: Glucocorticoid receptor (Homo sapiens) (UniProt P04150); assay: GR-EFC Redistribution (AID 451; calls by dose curve; also: potency is read from the fitted curve at half-maximal effect); settings: CHO-K1 GR-EFC translocation, beta-gal luminescence, 2 h
In short: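 Translocation of GR-ED fusion to nuclear EA restores b-gal, read by luminescence after 1 h room-temperature detection. Engineered CHO-K1 biosensor cells, 1,000/well, exposed 2 h at 37 C to titrations up to 46 uM final.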

[6] = target: Mitogen-activated protein kinase 10 (Mus musculus) (UniProt Q61831); assay: JNK3 AlphaScreen Assay (AID 530); settings: JNK3 lysate, c-Jun phosphorylation; series mostly up to 57.1 µM;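 also: kinase came from lysate of stimulated human HepG2 cells; signal reports phosphorylation of biotinylated GST-cJun 1-79 at Ser73 with 10 µM ATP; % is scaled to controls: 0 for no effect and ±100 for the full control effect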
In short: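 Kinase buffer: 20 mM Tris-HCl pH 7.6, 10 mM MgCl2, 1 mM DTT, 0.1 mM Na3VO4, 0.01% Tween-20; ATP 10 uM. Substrate biotin-GST-cJun(1-79), enzyme from activated HepG2 lysates. Detection by Ser73 phospho-antibody AlphaScreen.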

[7] = target: 3',5'-cyclic-AMP phosphodiesterase 4B (Homo sapiens) (UniProt Q07343); assay: qHTS Assay for Inhibitors of PDE-IV (AID 607; active = well fitted activation curve with a large enough effect in the main read-out, with a control signal flat, not every such curve was filed as active; also: % of control where 0% means no effect); settings: HEK293 ACTOne CNG channel cells, membrane potential fluorescence; series mostly up to 22.9 µM
In short: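 ACTOne HEK293 cells carry a modified cAMP-gated CNG channel and express endogenous PDE4; plated 1000 cells/well, compounds up to 22.9 uM final. Membrane-potential dye fluorescence (ex 535/em 590) was read; parental cells received 10 uM forskolin + 100 uM RO 20-1724.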

[8] = qHTS Assay for Lipid Storage Modulators (AID 1519; calls by dose curve); settings: Drosophila S3 cells, BODIPY lipid droplet/cell ratio, laser cytometry, cells loaded with oleic acid; for activity change, negative = inhibition: at 57.5 µM (top of the series)
In short: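 Cells seeded at 5,000 per well were treated with compounds over a concentration series and loaded with oleic acid (400 uM, as added). Lipid droplet fluorescence (488 nm excitation, 500-530 nm channel) was read by laser-scanning cytometry and normalized to 20 uM Triacsin C.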

[9] = Primary qHTS for small molecule stabilizers of the endoplasmic reticulum resident proteome: Secreted ER Calcium Modulated Protein (SERCaMP) assay (AID 1508630; active = well fitted inhibition curve with a large enough effect; also: % is scaled to controls: 0 for no effect and ±100 for the full control effect); settings: SH-SY5Y GLuc-SERCaMP (Gaussia luciferase released on ER calcium loss) secretion, thapsigargin, luminescence; series mostly up to 38.4 µM
In short: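 The SH-SY5Y reporter protocol was run at 3 concentrations up to 38.3 uM (primary) or 11 concentrations (follow-up): 16 h compound, 100 nM thapsigargin for 4 h, then extracellular luciferase luminescence.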

[10] = measured here: cell count channel max response
[11] = measured here: lipid channel max response

Glucocorticoid receptor (Homo sapiens), sequence (P04150 whole entry, looked up, the tested form may be a part): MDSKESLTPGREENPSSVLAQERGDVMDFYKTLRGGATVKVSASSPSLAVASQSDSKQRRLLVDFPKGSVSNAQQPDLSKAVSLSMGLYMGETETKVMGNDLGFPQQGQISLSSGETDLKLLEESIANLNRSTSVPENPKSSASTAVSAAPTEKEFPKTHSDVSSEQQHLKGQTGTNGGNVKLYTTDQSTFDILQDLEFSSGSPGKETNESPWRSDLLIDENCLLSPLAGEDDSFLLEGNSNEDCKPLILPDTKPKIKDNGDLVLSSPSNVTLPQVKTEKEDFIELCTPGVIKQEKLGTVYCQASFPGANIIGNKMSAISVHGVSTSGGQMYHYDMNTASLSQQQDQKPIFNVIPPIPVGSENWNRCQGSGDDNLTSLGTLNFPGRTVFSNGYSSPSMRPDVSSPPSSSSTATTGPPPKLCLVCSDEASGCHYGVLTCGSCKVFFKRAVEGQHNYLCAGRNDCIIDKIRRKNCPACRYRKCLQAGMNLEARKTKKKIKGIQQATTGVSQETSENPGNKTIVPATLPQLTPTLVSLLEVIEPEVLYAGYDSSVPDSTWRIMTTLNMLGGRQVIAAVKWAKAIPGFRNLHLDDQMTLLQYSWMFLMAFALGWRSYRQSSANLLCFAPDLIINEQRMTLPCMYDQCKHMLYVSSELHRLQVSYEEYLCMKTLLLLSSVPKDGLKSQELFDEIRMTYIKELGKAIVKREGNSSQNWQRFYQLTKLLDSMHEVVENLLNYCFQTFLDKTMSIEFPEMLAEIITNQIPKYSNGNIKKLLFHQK
Lysosomal acid glucosylceramidase (Homo sapiens), sequence (P04062 whole entry, looked up): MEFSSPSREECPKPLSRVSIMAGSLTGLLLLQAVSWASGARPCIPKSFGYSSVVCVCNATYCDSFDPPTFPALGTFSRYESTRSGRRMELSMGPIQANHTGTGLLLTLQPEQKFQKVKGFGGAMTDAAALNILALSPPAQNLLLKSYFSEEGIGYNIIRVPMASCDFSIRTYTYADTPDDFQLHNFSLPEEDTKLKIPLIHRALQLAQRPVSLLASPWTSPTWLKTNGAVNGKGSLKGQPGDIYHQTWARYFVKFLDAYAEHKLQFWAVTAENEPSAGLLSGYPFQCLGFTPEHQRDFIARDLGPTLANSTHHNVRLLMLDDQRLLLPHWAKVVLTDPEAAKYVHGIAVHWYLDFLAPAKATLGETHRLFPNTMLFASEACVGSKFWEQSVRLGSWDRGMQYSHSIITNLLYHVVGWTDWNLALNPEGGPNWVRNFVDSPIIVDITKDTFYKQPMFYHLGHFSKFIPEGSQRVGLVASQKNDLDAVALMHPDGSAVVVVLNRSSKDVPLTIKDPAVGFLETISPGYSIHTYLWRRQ
3',5'-cyclic-AMP phosphodiesterase 4B (Homo sapiens), sequence (Q07343 whole entry, looked up): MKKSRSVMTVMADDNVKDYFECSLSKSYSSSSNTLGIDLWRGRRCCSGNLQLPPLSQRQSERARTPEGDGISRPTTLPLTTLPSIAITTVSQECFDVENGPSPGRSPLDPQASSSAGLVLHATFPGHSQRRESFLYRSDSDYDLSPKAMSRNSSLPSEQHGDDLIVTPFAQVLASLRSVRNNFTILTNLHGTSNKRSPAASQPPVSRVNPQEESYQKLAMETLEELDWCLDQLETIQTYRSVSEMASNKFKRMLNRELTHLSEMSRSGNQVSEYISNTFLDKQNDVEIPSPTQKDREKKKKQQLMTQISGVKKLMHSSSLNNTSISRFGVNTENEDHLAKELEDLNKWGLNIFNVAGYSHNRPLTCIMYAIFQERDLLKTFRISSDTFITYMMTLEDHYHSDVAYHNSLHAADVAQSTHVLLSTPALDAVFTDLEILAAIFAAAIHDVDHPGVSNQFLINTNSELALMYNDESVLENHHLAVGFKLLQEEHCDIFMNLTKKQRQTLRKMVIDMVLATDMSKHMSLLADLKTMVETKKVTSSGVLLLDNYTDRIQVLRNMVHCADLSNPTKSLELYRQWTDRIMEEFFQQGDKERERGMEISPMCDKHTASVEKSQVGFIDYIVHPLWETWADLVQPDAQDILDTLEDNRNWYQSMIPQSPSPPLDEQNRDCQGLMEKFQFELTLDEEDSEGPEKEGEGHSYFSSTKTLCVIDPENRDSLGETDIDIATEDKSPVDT

Cn1cccc1C(=O)N1CCC[C@@]2(CCN(C(=O)Nc3cccc(F)c3)C2)C1
17.3%: max response [8, 11]
9.75%: max response [8, 10]
inactive: Potency [1] > 11.4 µM | activity change, negative = inhibition [2] -5.32% | activity change, negative = inhibition [3] 4.03% | activity, negative = inhibition [4] 5.29% | Potency [5] > 46 µM | Potency [6] | Potency [7] | activity change, negative = inhibition [8] 4.9% | outcome [9]

Cc1noc(C)c1C(=O)N1CCC2(CC1)CN(Cc1cc(C(F)(F)F)cc(C(F)(F)F)c1)C2
-1.83%: max response [8, 10]
inactive: Potency [1] > 11.4 µM | activity change, negative = inhibition [2] -7.95% | activity change, negative = inhibition [3] -16.8% | activity, negative = inhibition [4] -3.94% | Potency [5] > 46 µM | Potency [6] | Potency [7] | activity change, negative = inhibition [8] -4.32% | outcome [9]
-4.57%: max response [8, 11]

CC(C)CN1CC[C@@]2(CCCN(C(=O)c3cccc(F)c3)C2)C1
19.5%: max response [8, 11]
inactive: Potency [1] > 11.4 µM | activity change, negative = inhibition [2] -9.55% | activity change, negative = inhibition [3] -0.696% | activity, negative = inhibition [4] 6.14% | Potency [5] > 46 µM | Potency [6] | Potency [7] | activity change, negative = inhibition [8] 1.5% | outcome [9]
13.4%: max response [8, 10]

COc1ccc(C(=O)N2CCC[C@@]3(CCN(Cc4ccncc4)C3)C2)cc1
16.4%: max response [8, 10]
inactive: Potency [1] > 11.4 µM | activity change, negative = inhibition [2] -9.73% | activity change, negative = inhibition [3] 4.96% | activity, negative = inhibition [4] 2.52% | Potency [5] > 46 µM | Potency [6] | Potency [7] | activity change, negative = inhibition [8] 5.81% | outcome [9]
25.6%: max response [8, 11]

COC(=O)N1CCC[C@@]2(CCN(C(=O)NC(C)C)C2)C1
-3.79%: max response [8, 11]
inactive: Potency [1] > 11.4 µM | activity change, negative = inhibition [2] -4.17% | activity change, negative = inhibition [3] -22.1% | activity, negative = inhibition [4] 8.06% | Potency [5] > 46 µM | Potency [6] | Potency [7] | activity change, negative = inhibition [8] 2.29% | outcome [9]
-6.98%: max response [8, 10]

CC(=O)N1CCC2(CCCN(C(=O)Nc3cccc(C#N)c3)C2)CC1
15.6%: max response [8, 11]
12.8%: max response [8, 10]
inactive: Potency [1] > 11.4 µM | activity change, negative = inhibition [2] -1.46% | activity change, negative = inhibition [3] -5.5% | activity, negative = inhibition [4] 4.81% | Potency [5] > 46 µM | Potency [6] | Potency [7] | activity change, negative = inhibition [8] 0.477% | outcome [9]

O=S(=O)(c1ccccc1)N1CCC[C@@]2(CCN(c3ncccn3)C2)C1
inactive: Potency [1] > 11.4 µM | activity change, negative = inhibition [2] -0.184% | activity change, negative = inhibition [3] 27.1% | activity, negative = inhibition [4] -4.75% | Potency [5] > 46 µM | Potency [6] | Potency [7] | activity change, negative = inhibition [8] 4.79% | outcome [9]
13%: max response [8, 11]
6.87%: max response [8, 10]

COCC(=O)N1CCC2(CC1)CN(c1ccc(-c3ccccc3)cc1)C2
inactive: Potency [1] > 11.4 µM | activity change, negative = inhibition [2] 2.14% | activity change, negative = inhibition [3] 14.1% | activity, negative = inhibition [4] -17.6% | Potency [5] > 46 µM | Potency [6] | Potency [7] | activity change, negative = inhibition [8] 2.72% | outcome [9]
-3.13%: max response [8, 11]
-7.54%: max response [8, 10]

O=C(c1csnn1)N1CCC2(CCCN(c3cccc(-c4ccccc4)c3)C2)CC1
-3.2%: max response [8, 11]
inactive: Potency [1] > 11.4 µM | activity change, negative = inhibition [2] -12.3% | activity change, negative = inhibition [3] -13.8% | activity, negative = inhibition [4] -5.72% | Potency [5] > 46 µM | Potency [6] | Potency [7] | activity change, negative = inhibition [8] -16.4% | outcome [9]
9.62%: max response [8, 10]

COC(=O)N1CCC[C@@]2(CCN(Cc3cc(C(F)(F)F)cc(C(F)(F)F)c3)C2)C1
14.8%: max response [8, 11]
inactive: Potency [1] > 11.4 µM | activity change, negative = inhibition [2] -12.5% | activity change, negative = inhibition [3] 9.2% | activity, negative = inhibition [4] -8.1% | Potency [5] > 46 µM | Potency [6] | Potency [7] | activity change, negative = inhibition [8] -1.37% | outcome [9]
12.3%: max response [8, 10]

Cc1noc(C)c1C(=O)N1CCC[C@@]2(CCN(c3ccccn3)C2)C1
inactive: Potency [1] > 11.4 µM | activity change, negative = inhibition [2] -5.91% | activity change, negative = inhibition [3] -10.2% | activity, negative = inhibition [4] -3.33% | Potency [5] > 46 µM | Potency [6] | Potency [7] | activity change, negative = inhibition [8] -1.14% | outcome [9]
20%: max response [8, 10]
24.9%: max response [8, 11]

COc1ccc(C(=O)N2CCC[C@@]3(CCN(c4ccccn4)C3)C2)cc1
23.4%: max response [8, 11]
inactive: Potency [1] > 11.4 µM | activity change, negative = inhibition [2] -10.4% | activity change, negative = inhibition [3] -4.97% | activity, negative = inhibition [4] -7.47% | Potency [5] > 46 µM | Potency [6] | Potency [7] | activity change, negative = inhibition [8] 5.2% | outcome [9]
13.5%: max response [8, 10]

CC(C)NC(=O)N1CC[C@@]2(CCCN(C(=O)c3ccncc3)C2)C1
inactive: Potency [1] > 11.4 µM | activity change, negative = inhibition [2] -20.1% | activity change, negative = inhibition [3] 16.9% | activity, negative = inhibition [4] -4.77% | Potency [5] > 46 µM | Potency [6] | Potency [7] | activity change, negative = inhibition [8] 0.271% | outcome [9]
-1.86%: max response [8, 10]
0.996%: max response [8, 11]

Cc1noc(C)c1C(=O)N1CCC[C@@]2(CCN(C(=O)Nc3cccc(C#N)c3)C2)C1
14.6%: max response [8, 10]
24.7%: max response [8, 11]
inactive: Potency [1] > 11.4 µM | activity change, negative = inhibition [2] -3.34% | activity change, negative = inhibition [3] 5.42% | activity, negative = inhibition [4] -8.01% | Potency [5] > 46 µM | Potency [6] | Potency [7] | activity change, negative = inhibition [8] 5.85% | outcome [9]

COc1ccccc1CN1CC[C@@]2(CCCN(C(=O)c3cnccn3)C2)C1
12.1%: max response [8, 10]
17.4%: max response [8, 11]
inactive: Potency [1] > 11.4 µM | activity change, negative = inhibition [2] -0.652% | activity change, negative = inhibition [3] 0.87% | activity, negative = inhibition [4] 9.03% | Potency [5] > 46 µM | Potency [6] | Potency [7] | activity change, negative = inhibition [8] 3.53% | outcome [9]
